Compound activity: PubChem, National Center for Advancing Translational Sciences (NCATS)
MCF10A rereplic: A quantitative high throughput screen for small molecules that induce DNA re-replication in MCF 10a normal breast cells; MCF 10A DNA re-replication, Hoechst nuclear intensity, 48 h; Potency, µM (highest dose often 46.1 µM), for the others: at the top dose activity, positive = re-replication, hits mostly activators; hit rate 2.9% among 350,000; note: % of control where 0% means no effect; nearly all actives have a fitted effect of over 50% in size
HT1080 IDH1KD tx: qHTS for induction of synthetic lethality in tumor cells producing 2HG: qHTS for the HT-1080-IDH1KD cell line | Potency, µM (doses to about 46.1 µM), for inactives: at the top dose activity, negative = toxicity, usual class: cytotoxic | HT-1080 IDH1 knockdown viability, ATP luminescence, 48 h | hit rate 2% among 360,000 | AID 686971, 2013;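 note: 0% = DMSO wells and -100% = cell-free medium wells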
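IDH1KD HT-1080 cells, 750/well, RPMI + 5% FBS; compound pinned after 2 h settling; 48 h, 37 °C; CellTiter-Glo luminescence; % activity normalised to DMSO and no-cell wells; curves fitted, classed by r2 and efficacy.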
HT1080NT lethal: qHTS for induction of synthetic lethality in tumor cells producing 2HG: qHTS for the HT-1080-NT fibrosarcoma cell line; AID 686970, 2013; HT-1080-NT fibrosarcoma viability, CellTiter-Glo ATP luminescence, 48 h; hit rate 1.6% among 360,000; Potency, µM (series often up to 46.1 µM), inactives show at the top dose activity, negative = less viability, hits mostly cytotoxic;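 note: NT is the 2HG producing partner of a matched IDH1 knockdown line; 0% = DMSO-treated cells and -100% = media-only wells without cells; nearly all actives have a fitted effect of over 55% in size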
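750 cells/well, RPMI + 5% FBS; 2 h settle, compound pin-transfer, 48 h at 37 degrees C. CellTiter-Glo 10 min RT, luminescence. Normalized to DMSO and media-only wells.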
SW480 rerep: A quantitative high throughput screen for small molecules that induce DNA re-replication in SW480 colon adenocarcinoma cells; SW480 DNA re-replication, Hoechst DNA content imaging, 48 h; Potency, µM (doses to about 46.1 µM), inactives show top-dose re-replication activation, most hits filed as activators; hit rate 1.8% among 340,000; AID 624297, 2012; note: % of control where 0% means no effect; nearly all actives have a fitted effect of over 55% in size
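Image-based read-out: total Hoechst fluorescence of nuclei (405 nm excitation, 500-530 nm emission), with hits raising the fraction of high-intensity nuclei. SW480 colon cells incubated 48 hr with compounds at 37 C.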
KB-V1 cytotox: qHTS assay for MDR1-selective chemotherapeutics: Primary screen using the drug-selected MDR subline cells KB-V1. KB-V1 MDR cells viability, CellTiter-Glo, 72 h. Potency, µM (highest dose often 46.1 µM), hits mostly cytotoxic. hit rate 3.4% among 400,000. AID 1347076, 2019; note: % is set by controls: 0 for no effect and ±100 for the full control effect; nearly all actives have a fitted effect of over 60% in size
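Drug-selected KB-V1 cells, grown in DMEM lacking phenol red with 10% FBS, receive compound titrations; after three days at 37 degrees C, surviving cell ATP is quantified by CellTiter-Glo luminescence and responses normalized and curve-fitted.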
KB-3-1 cytotox: qHTS assay for MDR1-selective chemotherapeutics: Primary screen using the parental adenocarcinoma cell KB-3-1 | KB-3-1 viability, CellTiter-Glo ATP luminescence, 72 h | hit rate 1.4% among 400,000 | AID 1347075, 2019 | Potency, µM (series often up to 46.1 µM), hits mostly cytotoxic; note: % is set by controls: 0 for no effect and ±100 for the full control effect; nearly all actives have a fitted effect of over 60% in size
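Screening of KB-3-1 cells (DMEM, 10% FBS, phenol-red free) ran from lowest to highest compound concentration; after 72 h at 37 °C viability was read luminescently and curves fitted.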
* marks the source's active call; other numbers are inactive results; i = inactive; ? = inconclusive; . = no result given; [ ] = another dose, or the depositor's remark. Rows were chosen to be rich in hits. Some 8% of all compounds tested hit in one or more screens of this group. Calls come from the whole dose curve; as a rule, active = well fitted curve in the direction sought with a large enough effect; inconclusive = small, poorly fitted or top-dose-only effect, or another doubt; inactive = no such curve, though single readings can be large; an effect the other way counts as inactive or inconclusive. Potency is the fitted concentration of half-maximal effect.

SMILES	MCF10A rereplic	HT1080 IDH1KD tx	HT1080NT lethal	SW480 rerep	KB-V1 cytotox	KB-3-1 cytotox
CCc1c(C)nc2ncnn2c1N1CCCC(C(=O)NCCc2ccccc2)C1 (stereo not given)	2%	?	2%	-3%	13µM*	?
O=C(/C=C/c1ccco1)N1CCN(S(=O)(=O)/C=C/c2ccccc2)CC1	11%	2%	0%	-1%	?	i
c1ccc(-c2ccc(C3=Nn4c(nnc4-c4cc(-c5ccccc5)n[nH]4)SC3)cc2)cc1	15µM*	18µM*	?	?	16µM*	?
COc1ccc(-c2ccc3c(c2)S(=O)(=O)c2cccc(C(=O)N4CCN(C5CCCCC5)CC4)c2C3=O)cc1OC	21µM*	-18%	0%	21µM*	i	i
OC1CCCN(CC(O)COc2ccc(-c3ccccc3)cc2)C1 (stereo not given)	?	?	?	15%	?	i
COc1ccc(-c2coc3c(C(=O)NCc4ccc(OC)c(OC)c4)cccc23)c(C)c1	.	4.1µM*	?	.	?	i
Cc1ccc(C)c(N2CCN(C(=O)CCc3nc(-c4ccccc4Br)no3)CC2)c1	?	1%	-9%	-4%	i	i
CC(C)c1nc(SCC(=O)N2CCCC2)c2ccccc2n1	6%	-29%	-7%	-1%	21µM*	i
CCCCCn1c(NC(=O)c2ccco2)c(S(=O)(=O)c2ccc(C)cc2)c2nc3ccccc3nc21	2%	?	?	1%	18µM*	i
C[C@@H]1CN([C@H](C)CO)C(=O)CCCn2nncc2CO[C@H]1CN(C)C	.	4%	1%	.	i	i
CC1Cc2cc(S(=O)(=O)NCc3ccc(Cl)cc3)ccc2N1C(=O)C1CCC1 (stereo not given)	.	.	.	.	i	?
CCOC(=O)c1noc2ncnc(N(CCC(=O)OC)c3ccccc3)c12	.	.	.	.	i	i
Cc1ccc(SCC(=O)O/N=C(\N)c2cccnc2)cc1	13%	8%	12%	-4%	i	i
COc1cc(C)nc(NCc2ccccc2)n1	-2%	-11%	0%	-2%	i	i
CS(=O)(=O)N(CC(=O)N1CCN(c2ccccc2F)CC1)C1CCCCC1	10%	-1%	-1%	21%	?	i
COc1ccccc1-c1cc(C(=O)N/N=C/c2cccs2)c2ccccc2n1	14µM*	?	-28%	7%	i	?
N#C/C(=C\c1ccc(Cl)cc1)c1nc(-c2ccco2)cs1	12%	17%	8%	2%	i	i
Cc1cc(NC(=O)CSc2nccn2-c2cccc(F)c2)no1	0%	8%	13%	1%	16µM*	i
COc1cccc(CN(C)C(=O)c2cc(COc3ccc4ncccc4c3)on2)c1	?	-20%	?	-6%	4.1µM*	4.1µM*
COc1cccc(N2CCN(C(=O)c3c4c(nc5ccccc35)C(=O)N(C3CCCCC3)C4)CC2)c1	.	.	.	.	i	i
Nc1ccc(C#Cc2ccc3c(=O)c4ccccc4oc3c2)cc1	?	-15%	-1%	16µM*	?	i
O=C1NC(=Nc2ccccc2Cl)S/C1=C\c1ccc(C(=O)O)cc1	-5%	2%	0%	?	i	i
CC(C)C[C@H]1CN([C@@H](Cc2ccccc2)CN2CCC[C@@H]2CN2C(=O)C(=O)NC[C@@H]2Cc2ccc(O)cc2)C(=O)C(=O)N1CC1CCCCCC1	.	?	?	.	i	i
COc1ccc(C2=Nc3ccccc3N(C(=O)c3ccc4c(c3)OCO4)C2C(=O)NCc2ccccc2)cc1 (stereo not given)	.	?	-41%	.	?	4.6µM*
CCOC(=O)/C(=C\c1ccc(OC)c(OC)c1)C(=O)c1cccnc1	26µM*	-14%	-25%	20%	i	i
SMILES	MCF10A rereplic	HT1080 IDH1KD tx	HT1080NT lethal	SW480 rerep	KB-V1 cytotox	KB-3-1 cytotox
CCN(CC)c1ccc(NC(=O)C2CCCN(S(=O)(=O)c3ccc4c(c3)oc(=O)n4C)C2)c(C)c1 (stereo not given)	.	.	.	.	?	i
CCc1ccccc1NC(=O)CCC(=O)N1CC(C)Oc2ccc(C)cc21 (stereo not given)	.	.	.	.	i	i
CCc1ccccc1SCc1noc(C(=O)NCC2CCCO2)c1C(=O)O (stereo not given)	-26%	-1%	29%	-2%	i	i
COc1ccccc1/C=C/C(=O)c1ccccc1	26µM*	-22%	-18%	?	i	i
Cc1cc(NC(=O)c2ccc([N+](=O)[O-])o2)ccc1NC(=O)c1ccco1	?	5.8µM*	5.2µM*	2.3µM*	?	5.2µM*
CCOc1cc(C(=O)NCc2ccncc2)cc(OCC)c1OCC	1%	4%	10%	-10%	7.3µM*	i
CCOC(=O)C1=C(C)N=c2sc(=Cc3ccc(OCC(=O)O)cc3)c(=O)n2C1c1ccc(Cl)cc1 (stereo not given)	.	-27%	-23%	.	i	i
Cc1cccc(OCCCc2c(C)n[nH]c2C)c1	?	-29%	1%	1%	18µM*	?
c1ccc(CSc2nnc(-c3cccs3)n2Cc2ccco2)cc1	14%	-6%	0%	-6%	?	?
CC1=C(c2ccccc2)CCC1=O	-4%	5%	10%	1%	?	i
Cn1cccc1/C=C1/SC(=O)N(CC(=O)N2CCCC2)C1=O	-3%	12%	17%	1%	16µM*	i
C=CCN1C(=O)/C(=C/c2ccc(O)c(OC)c2)S/C1=N/c1nccs1	18µM*	?	-2%	?	15µM*	i
O=C(Nc1ccncc1)Nc1cccc(F)c1	0%	-1%	1%	-14%	i	i
CC(=O)Oc1cc2c(cc1Cl)C1(CC(c3ccccc3Cl)O2)CC(C)(C)NC(=S)N1 (stereo not given)	?	23µM*	16µM*	-12%[9.22 µM]	?	i
S=C(Nc1ccccc1Cl)Nc1ccc(Cl)cc1Cl	10%	15%	10%	-15%	i	i
